Key:
Type in all cases: functional
[1] = molecular target: Solute carrier family 2, facilitated glucose transporter member 1 (Homo sapiens) (UniProt P11166); assay: ST_JUDE_LEISH: Cytotoxicity at 2uM final concentration against transgenic Leishmania Mexicana promastigotes LmGLUT1 that are glucose transport deficient and complemented with the human glucose transporter GLUT1. Activity is measured by DNA content using SYBR green in vitro
[2] = molecular target: Hexose transporter 1 (Plasmodium falciparum) (UniProt O97467); assay: ST_JUDE_LEISH: Cytotoxicity at 2uM final concentration against transgenic Leishmania Mexicana promastigotes LmPfHT that are glucose transport deficient and complemented with the Plasmodium falciparum hexose transporter. Activity is measured by DNA content using SYBR green in vitro
[3] = molecular target: Glucose transporter (Leishmania mexicana) (UniProt O61059); assay: ST_JUDE_LEISH: Cytotoxicity at 2uM final concentration against transgenic Leishmania Mexicana promastigotes LmGT2 that are glucose transport deficient and complemented with the L. Mexicana glucose transporter 2. Activity is measured by DNA content using SYBR green in vitro

Sequence of Solute carrier family 2, facilitated glucose transporter member 1 (Homo sapiens) (P11166 whole entry): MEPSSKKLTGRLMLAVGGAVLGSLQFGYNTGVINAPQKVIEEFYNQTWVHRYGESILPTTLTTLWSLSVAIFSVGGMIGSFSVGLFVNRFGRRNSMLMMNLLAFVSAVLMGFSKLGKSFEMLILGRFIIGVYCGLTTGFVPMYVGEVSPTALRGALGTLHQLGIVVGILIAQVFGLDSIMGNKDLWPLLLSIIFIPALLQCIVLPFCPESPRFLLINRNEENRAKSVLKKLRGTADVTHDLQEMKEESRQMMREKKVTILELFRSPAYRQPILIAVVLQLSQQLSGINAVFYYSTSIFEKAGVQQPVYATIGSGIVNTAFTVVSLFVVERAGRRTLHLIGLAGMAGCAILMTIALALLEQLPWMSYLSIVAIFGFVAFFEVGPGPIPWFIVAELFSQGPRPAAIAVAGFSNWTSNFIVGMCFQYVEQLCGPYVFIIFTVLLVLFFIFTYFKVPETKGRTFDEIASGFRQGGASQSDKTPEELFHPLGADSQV

Row | Structure (SMILES) | inhibition [1] | inhibition [2] | inhibition [3]
1 | COc1ccc2[nH]ccc(=NN=Cc3ccncc3)c2c1 | 3.57% | 3.95% | 3.39%
2 | CC(=O)Nc1ccc(C(=O)Nc2cccc(-c3ccc(-c4nc5cc(C(F)(F)F)ccc5[nH]4)s3)c2)cn1 | 3.05% | 3.45% | 4.26%
3 | C=CCN1C(=O)C(C(C)=O)=C(O)C1c1ccccc1 (configuration not stated) | -0.92% | -4.02% | 0.66%
4 | O=C(NCCCCCN1CCC(c2c[nH]c3ccccc23)CC1)Nc1ccc(Cl)cc1Cl | 2.57% | 2.01% | 2.92%

Source: ChEMBL document CHEMBL3433997, “St. Jude Leishmania screening dataset” (2016)
